According to PubChem BioAssay (Tox21):
“And” between values parts separate entries of the source, which are not always exact repeats. Equal entries are not always repeated. Results filed as inconclusive are left out. The source made the active and inactive calls. Unless noted, the call rests on the fitted dose curve; in most records, active means well fitted curve in the direction sought with a large enough effect in the repeat runs; inconclusive means weak or mixed curves; inactive means no such curve, though single readings can be large; an effect the other way counts as inactive or inconclusive.

Tests used:
[1] = target: Peroxisome proliferator-activated receptor delta (Homo sapiens) (UniProt Q03181); assay: qHTS assay to identify small molecule agonists of the peroxisome proliferator-activated receptor delta (PPARd) signaling pathway (AID 743212; calls by dose curve); conditions: HEK293H PPARd-UAS-bla, beta-lactamase FRET ratio, 17 h; series mostly up to 62.6 µM
Chain of Peroxisome proliferator-activated receptor delta (Homo sapiens) (Q03181 whole entry, looked up): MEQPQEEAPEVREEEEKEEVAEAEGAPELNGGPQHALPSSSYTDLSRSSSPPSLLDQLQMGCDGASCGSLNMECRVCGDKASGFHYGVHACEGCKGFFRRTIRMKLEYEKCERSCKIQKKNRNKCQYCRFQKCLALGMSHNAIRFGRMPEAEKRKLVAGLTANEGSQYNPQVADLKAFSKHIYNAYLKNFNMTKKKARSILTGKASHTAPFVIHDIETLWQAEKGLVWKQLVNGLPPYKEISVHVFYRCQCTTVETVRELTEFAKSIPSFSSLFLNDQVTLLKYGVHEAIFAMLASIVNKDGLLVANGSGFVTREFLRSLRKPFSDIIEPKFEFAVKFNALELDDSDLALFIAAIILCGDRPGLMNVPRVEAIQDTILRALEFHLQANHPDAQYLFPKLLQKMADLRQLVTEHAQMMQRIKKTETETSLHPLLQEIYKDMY
In short: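 Cells expressing a UAS-driven beta-lactamase reporter (PPARd-bla HEK293H) were given test compounds after a 5 h settle and kept at 37 C. Reporter activity was then measured as FRET fluorescence using LiveBLAzer B/G substrate.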

[2] = qHTS assay to identify small molecule antagonists of the peroxisome proliferator-activated receptor delta (PPARd) signaling pathway - cell viability counter screen (AID 743213); conditions: PPARd-bla HEK293H viability, CellTiter-Glo luminescence, 17 h; series mostly up to 62 µM; further: nearly all actives have a fitted effect of over 50% in size; further: potency means the concentration at half of the fitted maximal effect
In short: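 PPARd-bla HEK293H cells were treated with compounds plus agonist L165041 (300 nM final) for 17 h at 37 C. Viability was then read in the same wells by CellTiter-Glo luminescence after 30 min at room temperature.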

[3] = qHTS assay to identify small molecule agonists of the farnesoid-X-receptor (FXR) signaling pathway - cell viability counter screen (AID 743218); conditions: FXR-bla HEK293T viability, CellTiter-Glo luminescence, 16 h; series mostly up to 62.6 µM; further: nearly all actives have a fitted effect of over 45% in size; further: potency means the concentration at half of the fitted maximal effect
In short: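 Quantitative HTS counter screen measuring ATP-based viability via CellTiter-Glo luminescence in HEK 293T cells carrying a UAS-driven beta-lactamase reporter, after 16 h compound exposure at 37 C.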

[4] = target: Bile acid receptor (Homo sapiens) (UniProt Q96RI1); assay: qHTS assay to identify small molecule agonists of the farnesoid-X-receptor (FXR) signaling pathway (AID 743220; active means well fitted activation curve with a large enough effect in the signal ratio in the repeat runs, not every such curve was filed as active; the % refers to the signal ratio); conditions: HEK293T FXR-UAS-bla, beta-lactamase FRET ratio, 16 h; series mostly up to 62.6 µM
Chain of Bile acid receptor (Homo sapiens) (Q96RI1 whole entry, looked up): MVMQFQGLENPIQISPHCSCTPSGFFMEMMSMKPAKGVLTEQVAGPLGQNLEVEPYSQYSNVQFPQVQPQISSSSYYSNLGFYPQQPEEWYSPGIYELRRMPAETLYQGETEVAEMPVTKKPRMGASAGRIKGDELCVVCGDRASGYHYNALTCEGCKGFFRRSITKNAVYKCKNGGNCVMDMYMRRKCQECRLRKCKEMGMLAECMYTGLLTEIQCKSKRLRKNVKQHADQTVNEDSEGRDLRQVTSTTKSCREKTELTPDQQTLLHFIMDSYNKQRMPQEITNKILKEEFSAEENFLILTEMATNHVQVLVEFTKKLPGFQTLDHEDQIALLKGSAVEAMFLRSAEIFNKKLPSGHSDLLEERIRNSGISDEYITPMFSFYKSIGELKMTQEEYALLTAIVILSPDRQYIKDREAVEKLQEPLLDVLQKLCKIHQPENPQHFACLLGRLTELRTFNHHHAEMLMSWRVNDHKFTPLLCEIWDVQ
In short: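 FXR-UAS-bla HEK 293T cells carrying a UAS-driven beta-lactamase reporter were plated for 5 h at 37C/5% CO2, then exposed to DMSO-dissolved Tox21 10K compounds for 16 h at 37C. A LiveBLAzer B/G FRET substrate was loaded for 2 h at room temperature before fluorescence reading.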

[5] = qHTS assay to identify small molecule antagonists of the farnesoid-X-receptor (FXR) signaling pathway - cell viability counter screen (AID 743221; active means well fitted cell-killing curve with a large enough effect in the repeat runs, not every such curve was filed as active; further: nearly all actives have a fitted effect of over 50% in size; further: potency means the concentration at half of the fitted maximal effect); conditions: FXR-bla HEK293T viability, CellTiter-Glo luminescence, 16 h; series mostly up to 62.6 µM
In short: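 Luminescence from CellTiter-Glo measures cytotoxicity in GeneBLAzer FXR-UAS-bla HEK 293T cells. Cells were exposed to compounds with 50 uM chenodeoxycholic acid (final) for 16 h at 37 C, in wells also used for the reporter readout.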

[6] = qHTS assay to identify small molecule agonists of the vitamin D receptor (VDR) signaling pathway - cell viability counter screen (AID 743224); conditions: VDR-bla HEK293T viability, CellTiter-Glo luminescence, 16 h; series mostly up to 62.6 µM; further: nearly all actives have a fitted effect of over 50% in size; further: potency means the concentration at half of the fitted maximal effect
In short: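 CellTiter-Glo viability readout on VDR-bla cells, measured after 16 h of compound treatment at 37C in the same wells.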

[7] = target: Peroxisome proliferator-activated receptor delta (Homo sapiens) (UniProt Q03181); assay: qHTS assay to identify small molecule antagonists of the peroxisome proliferator-activated receptor delta (PPARd) signaling pathway (AID 743215; active means well fitted inhibition curve with a large enough effect in the signal ratio in the repeat runs, not every such curve was filed as active; the % refers to the signal ratio;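 further: cells stimulated with agonist L165041 at 300 nM final during compound exposure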; further: potency means the concentration at half of the fitted maximal effect); conditions: HEK293H PPARd-UAS-bla, beta-lactamase FRET ratio, antagonist, 17 h; series mostly up to 62 µM
In short: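 Here, a reporter line (HEK293H, beta-lactamase under a UAS) measures PPARd signaling. Compounds are tested against agonist L165041 at 300 nM final concentration over 17 h at 37 C, with fluorescence read after substrate.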

[8] = target: Vitamin D3 receptor (Homo sapiens) (UniProt P11473); assay: qHTS assay to identify small molecule agonists of the vitamin D receptor (VDR) signaling pathway (AID 743222; calls by dose curve); conditions: HEK293T VDR-UAS-bla, beta-lactamase FRET ratio, 16 h; series mostly up to 63.5 µM
Chain of Vitamin D3 receptor (Homo sapiens) (P11473 whole entry, looked up): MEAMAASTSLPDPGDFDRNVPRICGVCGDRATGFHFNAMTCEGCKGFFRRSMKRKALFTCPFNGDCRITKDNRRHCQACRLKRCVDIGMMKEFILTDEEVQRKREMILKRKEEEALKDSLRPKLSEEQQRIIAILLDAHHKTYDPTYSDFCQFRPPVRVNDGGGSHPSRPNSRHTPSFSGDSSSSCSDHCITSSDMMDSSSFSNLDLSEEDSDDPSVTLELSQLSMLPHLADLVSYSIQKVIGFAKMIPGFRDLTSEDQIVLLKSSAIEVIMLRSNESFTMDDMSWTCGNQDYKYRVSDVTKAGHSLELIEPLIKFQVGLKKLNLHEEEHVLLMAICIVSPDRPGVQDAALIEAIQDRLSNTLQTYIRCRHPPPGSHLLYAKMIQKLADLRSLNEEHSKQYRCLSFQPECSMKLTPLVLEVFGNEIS
In short: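 Tox21 cell reporter format: VDR-bla line, 16 h compound exposure in 5% CO2 at 37C, then fluorescence intensity after 2 h with LiveBLAzer B/G FRET substrate.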

[9] = target: Vitamin D3 receptor (Homo sapiens) (UniProt P11473); assay: qHTS assay to identify small molecule antagonists of the vitamin D receptor (VDR) signaling pathway (AID 743223; active means well fitted inhibition curve with a large enough effect in the signal ratio in the repeat runs, not every such curve was filed as active; the % refers to the signal ratio); conditions: VDR-UAS-bla HEK293T, beta-lactamase FRET ratio, 16 h; series mostly up to 61 µM
In short: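 Antagonist mode uses 1alpha,25-dihydroxyvitamin D3 at 3 nM final as stimulus. VDR-bla cells receive compounds in DMSO, incubate 16 h at 37C, then a beta-lactamase FRET substrate for 2 h at room temperature before fluorescence measurement.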

[10] = target: Bile acid receptor (Homo sapiens) (UniProt Q96RI1); assay: qHTS assay to identify small molecule antagonists of the farnesoid-X-receptor (FXR) signaling pathway (AID 743217; active means well fitted inhibition curve with a large enough effect in the signal ratio in the repeat runs, not every such curve was filed as active; the % refers to the signal ratio; further: potency means the concentration at half of the fitted maximal effect); conditions: HEK293T FXR-UAS-bla, beta-lactamase ratio, CDCA-stimulated, 16 h; series mostly up to 62.6 µM
In short: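 Test compounds are pin-transferred onto FXR-bla HEK 293T cells, then chenodeoxycholic acid is added at 50 uM final. After 16 h at 37 °C, LiveBLAzer B/G substrate is applied for 2 h at room temperature and fluorescence read.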

Measured: Potency

CNC(=O)c1cc(Oc2ccc(NC(=O)Nc3ccc(Cl)c(C(F)(F)F)c3)cc2)ccn1
inactive: [1] | [4]
active: [2] 10.6 µM | [3] 21.1 µM | [5] 29.8 µM | [6] 23.7 µM

CCCCCCC(C)Nc1ccc(Nc2ccccc2)cc1 (stereo not drawn)
inactive: [1]
active: [7] 49 µM | [5] 49 µM | [6] 38.9 µM

C=C(C)C(=O)OCCC[Si](Cl)(Cl)Cl
inactive: [1] | [2] | [7] | [5] | [8] | [9]

CCN(CC)CCNc1ccc(CO)c2sc3ccccc3c(=O)c12
active: [2] 13.3 µM | [7] 23.7 µM | [3] 13.3 µM
inactive: [1] | [4]

O=C1Nc2ccc(Cl)cc2[C@@](C#CC2CC2)(C(F)(F)F)O1
inactive: [1] | [2] | [7] | [3] | [9]

NC(=O)c1ccccc1N
inactive: [1] | [2] | [7] | [3] | [5] | [9]

CCCC(CC)CCCCCCCN (stereo not drawn)
inactive: [1] | [2] | [7] | [3] | [9] | [6]

CC(CN(C)C)CN1c2ccccc2CCc2ccccc21 (stereo not drawn)
inactive: [7] | [10] | [4] | [8] | [9]
active: [2] 29.8 µM | [3] 8.41 µM

COC(=O)[C@]1(C)CCC[C@@]2(C)[C@H]1CC=C1C=C(C(C)C)CC[C@@H]12
inactive: [2] | [10] | [9] | [6]

COc1ccc(-n2nc(CCC(=O)N(C)O)cc2-c2ccc(Cl)cc2)cc1
inactive: [1] | [5]

CC(C)=C1CC[C@@H](C)CC1=O
not listed: [1] | [4] | [10]
inactive: all other assays above

CN(C)c1ccc(N=Nc2ccccc2C(=O)O)cc1
inactive: [1] | [5] | [8] | [6]

CC(=O)Oc1ccc(C2(c3ccc(OC(C)=O)cc3)Oc3ccccc3NC2=O)cc1
inactive: [1] | [4] | [5] | [6]

CC(NCCC(c1ccccc1)c1ccccc1)c1ccccc1 (stereo not drawn)
inactive: [4] | [5] | [8]
active: [2] 8.41 µM | [3] 23.7 µM

CCN(CC)CCOc1ccc(C(O)(Cc2ccc(Cl)cc2)c2ccc(C)cc2)cc1 (stereo not drawn)
inactive: [4]
active: [2] 13.3 µM | [7] 29.8 µM | [3] 13.3 µM | [5] 29.8 µM

CCCCC(CC)COC(=O)c1ccc(O)cc1 (stereo not drawn)
active: [5] 48.8 µM | [6] 21.8 µM and 49 µM
inactive: [1] | [4] | [8]

Cc1cccc(Br)c1
inactive: [2] | [7] | [3] | [5]

C(=C/c1ccccc1)/c1ccccc1
not listed: [1]
inactive: all other assays above

CC(=O)Oc1ccc(C2(c3ccc(OC(C)=O)cc3)C(=O)Nc3ccccc32)cc1
inactive: [2] | [7] | [3] | [5] | [9] | [6]

O=C(O)CCCCCCC(=O)O
inactive: [2] | [10] | [3] | [5] | [9] | [6]

O=C(O)c1cccc(Cl)n1
active: [6] 24.5 µM
inactive: [1] | [3] | [5]

CCCCCCCCCCOCC(O)CN (stereo not drawn)
active: [2] 29.8 µM | [3] 33.5 µM

CCOC(=O)COc1ccc(C)cc1
not listed: [1] | [7] | [8]
inactive: all other assays above

Cc1oc(-c2ccccc2)nc1CCOc1ccc(C[C@H](Nc2ccccc2C(=O)c2ccccc2)C(=O)O)cc1
active: [2] 21.9 µM | [3] 34.7 µM

Nc1cc(Cl)c([N+](=O)[O-])cc1O
not listed: [1] | [4] | [8]
inactive: all other assays above

O=C(O)CC(=O)O
inactive: [2] | [7] | [3] | [5] | [8] | [9]

CCN(CC)c1ccc(N)cc1
inactive: [10]
active: [2] 31.7 µM | [6] 20 µM

C/C=C/C(=O)Oc1c(CCCCCC(C)C)cc([N+](=O)[O-])cc1[N+](=O)[O-]
active: [2] 24.5 µM | [10] 24.5 µM | [5] 43.6 µM | [6] 13.8 µM

CCCCCCCCCCCCOC(=O)c1cc(O)c(O)c(O)c1
active: [2] 34.5 µM and 54.9 µM | [10] 54.9 µM | [3] 43.5 µM | [5] 38.7 µM and 19.5 µM

CC1CCCCN1CCCOC(=O)c1ccc(OC2CCCCC2)cc1 (stereo not drawn)
not listed: [1] | [3] | [8]
inactive: all other assays above

Oc1ccc(-c2ccccc2)c(Cl)c1
inactive: [2] | [7] | [3] | [5] | [9]

O[C@@H](c1cc(C(F)(F)F)nc2c(C(F)(F)F)cccc12)[C@H]1CCCCN1
inactive: [4]
active: [2] 8.41 µM | [7] 13.3 µM | [3] 13.3 µM | [5] 26.6 µM | [6] 21.1 µM

NCCCCCCNCCCCCCN
not listed: [1]
inactive: all other assays above

Cc1cc(Nc2ccc(O)cc2)ccc1N
inactive: [2] | [7] | [4] | [5] | [9] | [6]
